BRCA1 expr act: activators of BRCA1 expression | Potency, µM (series often up to 46.1 µM), usual class: activators | AID 624202 | MCF7-BRCA1-FFLuc reporter, luminescence, 48 h; response scale: scaled: vehicle 0%, 10 µM genistein 100% | 380,000 tested, 1.1% active; note: nearly all actives have a fitted effect of over 80% in size
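48 h compound treatment of MCF7-BRCA1-FFLuc cells (phenol-red free MEM, 37 °C), then 15 min with luciferase substrate and luminescence imaging.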
IL-2 act: activators of IL-2 | IL-2 activation reporter assay, cell-based qHTS; stimulated with anti-CD3/CD4/CD28 beads; in transgenic mouse T cells | activation, % (series mostly up to about 46 µM) | 360,000 tested, 0.065% active; in the data active = activation above about 50%; inconclusive = mostly about 30% to 49%
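Unstimulated transgenic mouse T cells, 750 per well, received compound and, after 60 minutes, anti-CD3/anti-CD4 bead plus anti-CD28 stimulation. EGFP and DsRed were quantified after 18 hours.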
Anesthetic bind: candidate novel general anesthetic via apoferritin binding | P02791 | apoferritin/1-aminoanthracene competitive binding, fluorescence | Potency, µM (highest dose often 77.5 µM), usual class: inhibitors | 350,000 tested, 0.074% active | AID 485281; note: nearly all actives have a fitted effect of over 20% in size
Target sequence (P02791 2-175 limits assumed): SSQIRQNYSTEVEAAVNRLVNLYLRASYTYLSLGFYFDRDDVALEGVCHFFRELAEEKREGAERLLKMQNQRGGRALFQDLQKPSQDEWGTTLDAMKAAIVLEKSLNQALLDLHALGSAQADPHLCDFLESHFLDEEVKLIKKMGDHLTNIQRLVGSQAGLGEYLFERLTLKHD
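Apoferritin-based anesthetic binding model; compound displacement of fluorescent 1-AMA measured as endpoint fluorescence after 10 minutes at room temperature, scaled to free-ligand and complex controls.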
Integrin act MD: integrin-mediated muscular dystrophy alleviation activation. AID 624291. 350,000 tested, 0.064% active. alpha7betagal myoblasts, beta-gal FDG fluorescence, 48 h. Potency, µM (doses to about 38.3 µM), actives largely listed as activators; note: nearly all actives have a fitted effect of over 60% in size
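alpha7betagal+/- myoblasts (passage 13, 250/well) treated 48 h at 37C with compounds at 1:260 dilution of DMSO stock. Lysed, then beta-galactosidase activity read as FDG fluorescence (ex 480/em 540) after 30 min, with pre-read for autofluorescence.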
PKM2 activator: PKM2 (human) enzyme activation; 260,000 tested, 0.34% active; purified PKM2, Kinase-Glo ATP luminescence, activation; response scale: 0% is enzyme alone, no compound; AID 1631; Potency, µM (highest dose often 57.5 µM), most hits filed as activators; note: nearly all actives have a fitted effect of over 55% in size
Target sequence (P14618 whole entry, looked up): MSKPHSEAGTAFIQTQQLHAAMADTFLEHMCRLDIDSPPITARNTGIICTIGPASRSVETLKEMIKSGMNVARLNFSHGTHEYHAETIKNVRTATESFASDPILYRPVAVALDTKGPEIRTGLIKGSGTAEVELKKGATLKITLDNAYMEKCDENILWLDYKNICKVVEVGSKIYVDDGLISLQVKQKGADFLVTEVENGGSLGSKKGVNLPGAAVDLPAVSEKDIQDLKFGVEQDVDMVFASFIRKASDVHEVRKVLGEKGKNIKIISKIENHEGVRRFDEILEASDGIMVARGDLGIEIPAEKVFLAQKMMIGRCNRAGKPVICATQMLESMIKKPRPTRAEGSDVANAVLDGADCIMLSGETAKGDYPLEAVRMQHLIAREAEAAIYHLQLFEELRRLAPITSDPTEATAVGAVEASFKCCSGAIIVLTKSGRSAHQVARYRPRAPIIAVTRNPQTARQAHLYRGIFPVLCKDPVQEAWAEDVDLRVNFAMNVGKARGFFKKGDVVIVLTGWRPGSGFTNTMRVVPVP
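Purified hPK-M2 (>95% pure) converted ADP (0.1 mM final) to ATP with 0.5 mM PEP in 50 mM imidazole pH7.2, KCl, MgCl2, Tween 20, BSA; 1 h at room temperature. ATP detected by Kinase-Glo luminescence.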
A number is an active result; – = inactive; ? = inconclusive; · = not tested or not shown. In the library only some 1.3% were active in any assay of this set; here they are far more common. Unless noted, calls come from the whole dose curve; as a rule, active = well fitted curve in the direction sought with a large enough effect; inconclusive = small, poorly fitted or top-dose-only effect, or another doubt; inactive = no such curve, though single readings can be large; an effect the other way counts as inactive or inconclusive.

SMILES | BRCA1 expr act | IL-2 act | Anesthetic bind | Integrin act MD | PKM2 activator
CC(C)C[C@@H](CSc1ccc(Br)cc1)N1CCN(C)CCC1=O | 10µM | – | – | – | –
COc1ccccc1OCCNC(=O)c1ccc2c(c1)OCCO2 | ? | – | · | – | ·
Cc1nc(-c2ccc(NC(=O)c3ccc(Br)o3)cc2)cs1 | 11µM | – | ? | – | –
CCOC(=O)c1c(-c2ccc(C)o2)csc1NC(=O)CSc1nncs1 | – | – | – | – | 8.9µM
COc1cccc(NC(=O)c2ccc(NC(=O)C(C)(C)C)cc2)c1 | 3.98µM | – | – | – | –
COc1cc2c(cc1NS(=O)(=O)c1cccc(C#N)c1)n(C)c(=O)n2C | · | · | – | · | ·
CCn1c(C)nc2cc(C(=O)NNC(=S)Nc3ccccc3Cl)ccc21 | 3.98µM | – | – | – | –
O=C(Cn1ncc2c3ccccc3n(Cc3ccccc3F)c2c1=O)N1CCCCCC1 | · | · | – | · | ·
CN(C)c1ccc(C2CCc3ccccc3N2C(=O)c2ccccc2)cc1 (stereo not given) | – | · | · | · | ·
COc1ccc(N=C2SCC(=O)N2Cc2ccccc2)cc1 | – | – | – | – | –
COc1cc(C)nc(N2CCCC(C(=O)NC3CCC(C)CC3)C2)n1 (stereo not given) | 3.5µM | – | – | – | –
CCc1ccc(OCC(=O)NNC(=O)Cc2cccs2)cc1 | – | – | – | – | –
Cc1ccc(NC(=O)c2ccc([N+](=O)[O-])cc2Cl)nc1 | 1.1µM | – | – | – | –
O=C(CSc1c2c(nc3ccc(Cl)cc13)CCCC2)N1CCN(c2cccc(Cl)c2)CC1 | · | · | – | · | ·
Cc1ccc(C(=O)Nc2ccc(C(=O)O)cc2)cc1S(=O)(=O)NCc1ccccc1 | – | 535 | – | ? | –
CC(=O)c1ccc(NC(=S)NCCc2cccc(Cl)c2)cc1 | 3.16µM | – | ? | – | –
CCOC(=O)c1cnn(-c2ccc(C)cc2)c1N | 11.2µM | – | – | – | –
Cc1ccc2cc(CN(CC(C)C)S(=O)(=O)c3cccc4nonc34)c(=O)[nH]c2c1 | – | 65 | – | – | ·
O=C(c1cccs1)N1CCCc2ccccc21 | – | – | ? | – | –
CCCN1CNc2c(c(=O)[nH]c(=S)n2CCc2cccc(OC)c2)C1 | – | · | · | · | ·
NC1(c2ccc(-c3nc4ccn5c(=O)[nH]nc5c4cc3-c3ccccc3)cc2)CCC1 | – | · | · | · | ·
COc1ccc(OCc2nc(N)nc(Nc3ccc(C)cc3)n2)cc1 | 16µM | – | ? | – | –
COc1ccc(-c2noc(CSc3ccccc3)n2)cc1OC | 11µM | – | – | – | –
COc1ccc(N2CCN(C(c3ccc(F)cc3)c3sc4nc(-c5ccco5)nn4c3O)CC2)cc1 (stereo not given) | · | · | – | · | ·
CNC(=S)N/N=C/c1c(C)c(C(=O)c2ccc(F)cc2)n2ccccc12 | – | 83.3 | – | – | ·
SMILES | BRCA1 expr act | IL-2 act | Anesthetic bind | Integrin act MD | PKM2 activator
Cn1c2ccccc2c2cnn(CC(=O)Nc3cccc(F)c3)c(=O)c21 | – | – | – | – | –
Clc1ccccc1COc1ccc(/C=N/n2cnnc2)cc1 | – | – | – | – | –
O=C(Nc1nnc(SCc2ccc(F)cc2)s1)C1CC(=O)N(Cc2ccccc2)C1 (stereo not given) | – | – | ? | – | 13µM
O=C(NCc1ccco1)c1c2c(nc3ccccc13)CCC2 | – | – | – | – | –
COc1ccc(/C=C/c2cnc3ccccc3n2)cc1OC | – | · | · | · | ·
O=C(NCCc1cccs1)C1CCC(=O)N(CCc2cccc(F)c2)C1 (stereo not given) | – | – | – | ? | ·
CCc1noc(-c2ccc(N3CCCCC3)c([N+](=O)[O-])c2)n1 | 7.08µM | · | – | · | ·
COc1cccc(CN2CC34CCC(CC3S2(=O)=O)O4)c1 (stereo not given) | · | · | – | · | ·
NC(=NCc1ccco1)NC(=O)c1ccc(Cl)cc1 | 11µM | – | – | – | –
CCc1noc(-c2ccc(N3CCC(C)CC3)c([N+](=O)[O-])c2)n1 | 8.91µM | · | – | · | ·
O=C(Nc1ccc2oc(=O)ccc2c1)c1cc2ccccc2o1 | 2.5µM | – | – | – | –
COc1ccc(/C=N/N=C2/SCC(=O)N2Cc2ccccc2)cc1 | 5.6µM | – | – | – | –
COc1cccc(NC(=O)c2ccc3c(c2)CCCC3)c1 | – | – | – | 5.62µM | –
CCOc1ccc(NC(=O)Nc2cc(C)ccc2F)cc1 | 2.5µM | – | – | – | –
Nc1c(C(=O)Nc2ccccc2)sc2nc(N3CCOCC3)c3c(c12)CCCC3 | 12.6µM | – | · | – | ·
CN(C)c1ccc(C(=O)N=c2sccn2C)cc1[N+](=O)[O-] | 11µM | – | – | – | –
CC1CCCCN1Cc1c(O)ccc2c(=O)c(-c3ccc(Cl)cc3)coc12 (stereo not given) | 10µM | – | – | – | ·
O=c1[nH]c(=S)c2n[nH]nc2[nH]1 | – | · | · | · | ·
Nc1cccc[n+]1C(c1ccnc2ccccc12)[n+]1ccccc1N | – | · | · | · | ·
Cc1cc(C)cc(N2CC(c3nnc(NC(=O)c4ccco4)s3)CC2=O)c1 (stereo not given) | · | · | – | · | ·
CCc1ccc(C(=O)Cc2cc3cccc(OC)c3oc2=O)cc1 | 11µM | – | – | – | ·
O=C(NCCc1ccccc1)c1ccc2c(c1)N(Cc1c(F)cccc1Cl)C(=O)CS2 | – | · | – | · | ·
CCOC(=O)c1cc(S(=O)(=O)N2CCN(c3ccc(OC)cc3)CC2)[nH]n1 | · | · | – | · | ·
CCOC(=O)COn1c(-c2cccc(Cl)c2)nc2ccc([N+](=O)[O-])cc21 | 7.1µM | – | – | – | –
CCc1nn2c(=O)cc(COC(=O)c3ccccc3NC(=O)COc3ccc(C)c(C)c3)nc2s1 | · | · | – | · | ·
SMILES | BRCA1 expr act | IL-2 act | Anesthetic bind | Integrin act MD | PKM2 activator
CCCOc1ccc(CNC(=O)Cc2cccs2)cc1 | 7.94µM | – | – | – | ·
COc1ccccc1OCCC(=O)N1CCN(c2ccccc2OC)CC1 | – | – | – | – | –
CCN(CC)S(=O)(=O)c1ccc2nc(NC(=O)c3ccco3)sc2c1 | 11.2µM | – | – | – | –
CCOC(=O)C1=C(CN2CCN(c3cccc(OC)c3)CC2)NC(=O)NC1c1ccc(OC)cc1 (stereo not given) | · | · | – | · | ·
CN(C)c1ccnc2sc(C(=O)c3ccc(Br)cc3)c(N)c12 | – | – | – | – | –
Cc1cc(/C(N)=N/OC(=O)c2ccc(Cl)cc2)no1 | 7.94µM | – | – | – | –
O=[N+]([O-])c1ccc(CNc2ccc(Cl)cc2)s1 | – | – | 14.1µM | – | –
O=C(CSc1nnc(-c2ccccc2Cl)o1)N1CCCC1 | 7.08µM | – | – | ? | –
CN(C)CCN(C(=O)c1cccs1)c1nc2cc3c(cc2s1)OCCO3 | 11.2µM | – | – | – | –
Cc1ccc(-n2ncc(C(=O)NCCCN3CCc4ccccc4C3)c2C2CCN(C(=O)OC(C)(C)C)CC2)c(C)c1 | · | · | – | · | ·
CC[C@H](C)[C@H](NC(=O)[C@H](CCC(=O)O)NC(=O)CNC(=O)[C@@H](NC(=O)[C@H](CCC(=O)O)NC(=O)[C@H](CCC(=O)O)NC(=O)[C@H](CC(C)C)NC(=O)CNC(=O)[C@@H]1CCCN1C(=O)[C@H](CCC(=O)O)NC(=O)[C@@H](N)[C@@H](C)O)C(C)C)C(=O)N[C@@H](CCC(=O)O)C(=O)N[C@@H](CCC(N)=O)C(=O)N[C@@H](CCCCN)C(=O)N[C@@H](CCC(N)=O)C(=O)N[C@@H](CC(C)C)C(=O)N[C@@H](CCC(N)=O)C(=O)O | · | · | – | · | ·
O=C(Nc1cc(Cl)cc(Cl)c1)c1ccc(F)c(S(=O)(=O)N2CCc3ccccc32)c1 | · | · | – | · | ·
